From PubChem BioAssay
Sampled rows, rich in hits. Any-hit rate of the full collection: about 4%.
TWEAK-Fn14 inh = inhibitors of TWEAK-Fn14 signaling, primary screen, luciferase reporter cells, uHTS | TWEAK-stimulated Fn14 reporter cells, luciferase luminescence, 8 h | actives 2% (n = 360,000) | inhibition, % at 10 µM | AID 1159606, 2016; in the data active means inhibition above about 50%
CF NFkB inh = inhibitors of PAF-induced NF-kB signaling, primary screen, cell-based, GFP fluorescence, uHTS; inhibition, % at 5 µM; AID 588850, 2011; actives 0.86% (n = 360,000); KKLEB NF-kB-GFP reporter, GFP fluorescence overnight;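 active means at least 50% inhibition at 5 µM, scaled per plate between neutral and stimulator controls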;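 further: PAF is a Pseudomonas aeruginosa culture filtrate used as stimulus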
KKLEB cytotox = cytotoxicity in KKLEB CF airway cells, primary screen, cytotoxicity control for CF NF-kB inhibitor project, cell-based, uHTS, fluorescence assay plates; activity change (cytotoxicity), % at 5 µM; KKLEB CF airway cells viability, ATPlite luminescence, overnight; stronger effect = lower value; cells stimulated with P. aeruginosa culture filtrate; actives 0.36% (n = 360,000);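 active means corrected activity change at or below -50% at 5 µM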
HIF-2a block = HIF-2a reporter inhibitors, primary screen, luminescence, 786-0 RCC cells. 786-0 RCC cells HIF-2a reporter, luciferase luminescence, overnight. inhibition, % at 18.8 µM. actives 0.72% (n = 360,000);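 active means inhibition of the luminescence signal of 40% or more relative to plate controls, in a single-dose primary screen at 18.75 µM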
TROY signal inh = inhibitors of TROY-driven NF-kB signaling, primary screen, Q293 LMP1-TROYcd cells, NF-kB luciferase, uHTS; Q293 LMP1-TROYcd NF-kB luciferase reporter, 4 h; inhibition, % at 10 µM; actives 0.98% (n = 360,000);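 active means compounds whose plate-normalised and pattern-corrected inhibition of the luciferase reporter signal at the single screening dose is 50% or more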
Peg3 promoter = Peg3 promoter-driven luciferase inhibitors, primary screen, cell-based, HeLa, luciferase luminescence; HeLa PEG-Prom luciferase reporter, overnight; inhibition, % at 20 µM; actives 1.7% (n = 360,000);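 active means inhibition of at least 50% at 20 µM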
Large screens that a line does not name were inactive.

c1ccc2oc(-c3ccc(Nc4nc(N5CCOCC5)nc(N5CCOCC5)n4)cc3)nc2c1	none
CCCC(=O)N1CC(=O)Nc2ccc(C)cc2C1c1ccccc1 (configuration not stated)	none
O=C(COC(=O)/C=C/c1ccccc1[N+](=O)[O-])NC(=O)NC1CCCC1	none
Cc1cc(Br)ccc1SCC(=O)OCC(=O)Nc1ccc2[nH]c(=O)[nH]c2c1	none
C[C@@H]1C[C@H]2[C@@H]3CCC4=CC(=O)C=C[C@]4(C)[C@@]3(F)[C@@H](O)C[C@]2(C)[C@@]1(O)C(=O)COP(=O)(O)O	CF NFkB inh 67
c1ccc2[nH]c(-c3cnco3)cc2c1	TWEAK-Fn14 inh 64.1, TROY signal inh 52.0
CCOC(=O)c1ccc(N2C(=O)c3n[nH]c(-c4ccco4)c3C2c2ccc([N+](=O)[O-])cc2)cc1 (configuration not stated)	Peg3 promoter 60.0
COc1ccc(CCNS(=O)(=O)c2ccc(C3CNC(=O)C3)cc2)cc1OC (configuration not stated)	none
COc1ccccc1CC(=O)N(Cc1ccccc1)c1cccc(C)c1	none
CCN1C(=O)C(CC(=O)Nc2ccc(Br)cc2)N(CCCc2ccccc2)C1=S (configuration not stated)	Peg3 promoter 58
Cc1nc(SCC(=O)Nc2ccc(CN3CCCC3)cc2)c2c(C)c(C)sc2n1	Peg3 promoter 85
CC1Oc2ccccc2C=C1/C=N/Nc1ccc(C(=O)O)cc1 (configuration not stated)	TWEAK-Fn14 inh 61
CC(=O)Oc1ccc(-c2cccc(C(=O)OCC(=O)Nc3ccccc3Oc3ccccc3)c2)cc1	none
Nc1ccc(-c2cnc(-c3ccc(N)cc3)nc2)cc1	TWEAK-Fn14 inh 66.6
c1ccc(COc2cccc(CN3CCCCC3)c2)cc1	TWEAK-Fn14 inh 103.2
Cc1cc(C2(c3ccc(O)c(C)c3)OC(=O)c3ccccc32)ccc1O	none
Cc1ccn2cc(-c3ccc(O)c(O)c3)nc2c1	TWEAK-Fn14 inh 80
COC(=O)C[C@@H]1OC[C@H](C(C)C)N1S(=O)(=O)c1ccc(C)cc1	none (no result: TWEAK-Fn14 inh, CF NFkB inh, KKLEB cytotox, TROY signal inh, Peg3 promoter)
C=CC[C@H](CC(=O)N(CCO)Cc1ccccc1)C(=O)N[C@@H](COC(=O)[C@@H](CC=C)CC(=O)OC(C)(C)C)Cc1c[nH]c2ccccc12	none
COc1ccccc1-c1cc2nc(-c3ccccc3)cc(N3CCN(C(=O)c4ccco4)CC3)n2n1	TWEAK-Fn14 inh 98, TROY signal inh 70, Peg3 promoter 73
CC1C(=O)N(Cc2cn(CCC3OCCO3)nn2)CCS(=O)(=O)N1Cc1ccc(-c2ccc(Cl)c(Cl)c2)cc1 (configuration not stated)	TWEAK-Fn14 inh 56.0
O=C(c1ccc(-c2nnc(-c3ccccc3)o2)cc1)N1CCCCCC1	TWEAK-Fn14 inh 56.8
C=CCn1c(COc2ccc(F)cc2)nnc1SC(C)C(=O)NCC1CCCO1 (configuration not stated)	none
Cc1cc(Cl)ccc1OCC(=O)NNC(=O)c1cccnc1	none
CCCCCc1nc2sc3c(c2c(=O)n1NC(=O)c1ccc([N+](=O)[O-])cc1)CC(C)(C)OC3	TWEAK-Fn14 inh 70.2
O=C(/C=C/c1cccc([N+](=O)[O-])c1)Nc1cccc(NC(=O)c2ccco2)c1	none
COCCNc1nc(Nc2ccc(F)cc2)c2sccc2n1	none
CCCCN(CC)CCNC(=O)c1nn(-c2ccc(OC)cc2)c(=O)c2c1c1ccccc1n2C	none
C=CC[C@@H](CC(=O)N(CCO)Cc1ccccc1)C(=O)N[C@@H](COC(=O)[C@@H](CC=C)Cc1ccc(F)cc1)Cc1ccccc1	TWEAK-Fn14 inh 58
Cc1ccc(S(=O)(=O)N2c3ccccc3OCC2c2ccccc2)cc1 (configuration not stated)	TWEAK-Fn14 inh 63
O=C(CN1C(=O)/C(=C/c2ccccc2F)Sc2ccccc21)NCCCN1CCOCC1	none
COc1ccc(-c2oc(=O)c3cc(OC)c(OC)cc3c2-c2ccc3c(c2)OCO3)cc1	none
CC1(C(=O)NS(=O)(=O)c2ccc(Cl)s2)CCN1C(=O)C1(c2ccccc2)CCCC1 (configuration not stated)	none
CC(c1ccccc1)N1C(=O)c2ccc(C(=O)NCc3cccnc3)cc2C1=O (configuration not stated)	none
COc1cc(CNCCN2CCOCC2)ccc1OCc1ccc(Cl)cc1	none
Cn1cccc1Cc1nnc(SCC(=O)N2CCc3ccccc32)n1-c1ccc(F)cc1	TWEAK-Fn14 inh 57
COc1ccccc1N1CCN(C(=O)c2cc3c(C)nc4ccccc4c3o2)CC1	TROY signal inh 51
O=C1N(c2ccccc2)C[C@@H]2C[C@@H](c3cccs3)N3CCC[C@@]123	Peg3 promoter 73
O=C1C(=O)c2c(ccc3ccccc23)-c2ccccc21	TWEAK-Fn14 inh 101.3, CF NFkB inh 73.7, KKLEB cytotox -83.6, Peg3 promoter 102.0
Cc1ccc(-c2noc(Cn3cc(S(=O)(=O)N4CCCC4)ccc3=O)n2)cc1	none
CCN(CC(=O)c1c(N)n(C)c(=O)n(C)c1=O)c1cccc2ccccc12	TWEAK-Fn14 inh 99.0, TROY signal inh 57.5
CSCCC(C(=O)NCc1ccccc1)n1c(Cc2cc(F)cc(F)c2)nc2ccccc21 (configuration not stated)	none (no result: TWEAK-Fn14 inh, CF NFkB inh, KKLEB cytotox, TROY signal inh, Peg3 promoter)
Cc1cc(Br)cn2c(Cc3ccsc3)c(-c3cccc(Cl)c3)nc12	none
COc1ccc(NC(=O)CSc2nnc(-c3cccs3)n2-c2ccccc2)cc1	TWEAK-Fn14 inh 54
COc1cc(OC)c2c(-c3cccc(-c4ccc(OC)c(OC)c4)c3)cc(=O)oc2c1	TWEAK-Fn14 inh 97
COc1ccc(NC(=O)CSc2nnc(C3CC3)n2-c2ccccc2)cc1	none
Cc1cc(N)n2nc(C)c(-c3ccc(Cl)cc3)c2n1	none
Cc1cccnc1C(c1ccc(F)cc1)N(C)C(=O)C1CCN(CCOc2ccc(Cl)cc2Cl)CC1 (configuration not stated)	Peg3 promoter 98.0
O=C(CSc1nc2ncc(Br)cc2[nH]1)Nc1ccccc1-c1ccccc1	Peg3 promoter 53.1
CC1(C)CC2CC(C)(CN2Cc2c(O)ccc3ccccc23)C1 (configuration not stated)	none
CC1=NN(c2nc3ccccc3[nH]2)C(=O)C1Cc1ccccc1 (configuration not stated)	CF NFkB inh 50.9, KKLEB cytotox -52.2
CC1(C)CC(NC(=O)c2cc(S(=O)(=O)N3CCOCC3)c(Cl)cc2Cl)CC(C)(C)N1	none
O=C(O)CN=C(Nc1cc(Cl)cc(Cl)c1)NC(c1ccccc1)c1ccccc1	none (no result: CF NFkB inh, KKLEB cytotox, Peg3 promoter)
CCCCSc1ccc2nc(-c3ccc(C#N)cc3)cn2c1	none
COc1ccc(S(=O)(=O)Nc2cccc3c2O[C@@H](CN(C)Cc2ccc(C(=O)O)cc2)[C@@H](C)CN([C@H](C)CO)C3=O)cc1	none
